Screening results deposited in PubChem BioAssay by Broad Institute.
CD40 NFkB inh – CD40 pathway inhibition in BL2 cells; BL2 NF-kB luciferase reporter, CD40L-induced, 4 h; inhibition, % at 10 µM; 83,000 compounds, 0.94% hits;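 active means mean inhibition of at least 50% with a set share of replicates also reaching that level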
Large screens that a line does not name were inactive; [ ] = dose if it differs, or a comment. The sample as a whole holds a higher share of hits than the screen did.

C[C@@H]1C[C@H](Nc2ccccc2)c2ccccc2N1C(=O)c1cccnc1	CD40 NFkB inh 20
COc1ccc(CNC(N)=O)cc1OC	none
CCN1C(=O)C(CC(=O)Nc2ccc(F)cc2)N(Cc2ccco2)C1=S (centres undefined)	CD40 NFkB inh 37
CC(=O)Nc1ccccc1OCC(=O)c1cc(C)n(Cc2cccs2)c1C	none
O=C(CSc1nnnn1-c1ccc2c(c1)OCO2)NCc1ccccc1	none
COc1ccc(/C=N/NC(=O)c2nonc2C)cc1	CD40 NFkB inh 63.9
O=C1C=CC(=O)C2=C1C1c3ccccc3C2c2ccccc21	CD40 NFkB inh 59[25 µM]
N#C[C@H]1[C@@H](c2ccc(C#CC3CCCCC3)cc2)[C@@H](CO)N1C(=O)Nc1ccc(F)cc1	CD40 NFkB inh 62[25 µM]
CC(C)C#Cc1ccc([C@H]2[C@H](C#N)N(C(=O)c3ccccn3)[C@H]2CO)cc1	none
CC(C)C(Cl)=NOC(=O)Nc1ccc(S(N)(=O)=O)cc1	CD40 NFkB inh 112.3
COC(=O)c1ccc(CNC(=O)CCC(=O)N2CCOCC2)cc1	none
Cc1ccc2nsnc2c1NC(=O)CCc1ccccc1	none
O=C(NCc1cccnc1)C1CCC(CNS(=O)(=O)c2cccc3nsnc23)CC1 (centres undefined)	none
COc1ccc(CN(C)C[C@H]2Oc3ccc(NC(=O)Cc4cn(C)c5ccccc45)cc3CC(=O)N([C@@H](C)CO)C[C@@H]2C)cc1	none
CC(=O)Nc1ccc(NC(=O)C2Cc3c(-c4ccc5c(c4)OCO5)ccnc3O2)cc1 (centres undefined)	none
COc1cc2c(cc1OC)C(=O)N(C)CC2	none
CC(=O)[C@@]1(O)CC[C@H]2[C@@H]3C[C@H](C)C4=CC(=O)C=C[C@]4(C)[C@@]3(F)[C@@H](O)C[C@@]21C	none
O=C(c1ccccc1)N1CCN(C2CCCCCC2)CC1	none
Cc1ccc(S(=O)(=O)N(C)C[C@H]2OCc3cnnn3CCCC(=O)N([C@H](C)CO)C[C@H]2C)cc1	none
C[C@@H]1C[C@H]2[C@@H]3CCC4=CC(=O)C=C[C@]4(C)[C@@]3(F)[C@@H](O)C[C@]2(C)[C@@]1(O)C(=O)COP(=O)(O)O	CD40 NFkB inh 51.5
CCOC(=O)c1nc(NCCc2ccccc2)sc1C	none
O=C(O)C1(c2cccc(Cl)c2)CCC1	none
COc1ccc(-c2nc(NC(=O)c3ccco3)sc2C)cc1	CD40 NFkB inh 50.6
Oc1ccc(CN2CCN(c3ccccc3)CC2)c2cccnc12	none
CS(=O)(=O)N(CC(=O)N1CCOCC1)c1ccc2c(c1)OCO2	none
Cc1ccc(C)c(N(CC(=O)N(C)C)S(C)(=O)=O)c1	none
C=C1C(=O)OC2CC1C(O)CC(C)=CCCC(C)=CC(O)CC2C (centres undefined)	CD40 NFkB inh 87.1
Cc1cc(C(=O)COc2ncnc3sccc23)c(C)n1C	none
CN(CC(=O)Nc1cccc(Cl)c1)C1=NS(=O)(=O)c2ccccc21	none
CCc1cnc(N2[C@H](C#N)[C@H](c3ccc(C#CCC4CCCC4)cc3)[C@@H]2CO)s1	CD40 NFkB inh 56[25 µM]
CC(N=C1NC(C)(C)Cc2ccccc21)C(=O)O (centres undefined)	none
Nc1ncnc(Nc2ccccn2)c1[N+](=O)[O-]	none
COc1cc(OC)cc(C(=O)Nc2nc(CC(=O)NCc3ccccc3OC)cs2)c1	none
N#Cc1ccccc1NC(=O)COC(=O)c1cccs1	none
CN(C)C(=O)c1cccc(-c2ccc3c(c2)[C@H]2[C@H](CCN2C(=O)C2CCC2)[C@@H](CO)N3)c1	none
COc1ccc(-c2cc(COc3ccccc3)on2)cc1	none
O=C(N/N=C/c1c[nH]c2ccc(Br)cc12)c1ccncc1	none
CC1CCN(C(=O)CCNS(=O)(=O)c2ccc3c(c2)c(=O)n(C)c(=O)n3C)CC1	none
CN(C)S(=O)(=O)c1ccc(NC(=O)Cn2ccsc2=N)cc1	none
O=C(c1cc(-c2ccc3c(c2)OCO3)on1)N1CCCCC1	CD40 NFkB inh 54.4
Cc1ccc2nc(NC(=O)c3ccc(Cn4cc(Cl)cn4)o3)sc2c1	none
Cc1cc2c(cc1C)N(C(=O)CCl)CC(=O)N2	none
COCCNC(=O)C1CCCN(Cc2ccc(C(C)C)cc2)CC1 (centres undefined)	none
CC(C(=O)Nc1cc(C(F)(F)F)ccc1N1CCOCC1)N1C(=O)C2CCCCC2C1=O (centres undefined)	none
C[C@@H]1CN([C@@H](C)CO)S(=O)(=O)c2ccc(C#CC3CC3)cc2O[C@@H]1CN(C)Cc1ccccc1	none
Cc1cc(C)nc(NC(N)=NCCc2c[nH]c3ccccc23)n1	CD40 NFkB inh 66.1
COc1ccccc1NC(=O)C(C)OC(=O)CN1C(=O)C2CC=CCC2C1=O (centres undefined)	none
CC(=O)Nc1nc(SCc2cccc3ccccc23)n[nH]1	none
O=C(C(=O)c1cc(Br)ccc1O)c1cc(Br)ccc1O	none
O=S(=O)(NC1CCCC1)c1ccc(Br)s1	none
COc1cc(C(=O)OC2CCN(C)CC2)cc(OC)c1OC	none
C[C@H](CO)N1C[C@H](C)[C@H](CN(C)C(=O)NC2CCCCC2)Oc2ncc(-c3cccc(F)c3)cc2C1=O	none
Cc1nnc(C)c2c(C)n(C(c3ccccc3)c3ccccc3)c(C)c12	none
CCN(CC(=O)Nc1ccc(Br)cc1)C(=O)c1nc2nc(C)cc(C)n2n1	none
COc1ccccc1CN(C)C[C@@H]1OCc2ccccc2-c2ccccc2C(=O)N([C@H](C)CO)C[C@@H]1C	none
O=C(O)C1CCCCN1S(=O)(=O)c1ccc2ccccc2c1 (centres undefined)	none
CCOC(=O)C1(C)CCN1C(=O)c1ccc(C(=O)OC)cc1 (centres undefined)	none
CN1c2ccc(-c3cccc(F)c3)cc2[C@H]2[C@H](CCN2C(=O)C2CCC2)[C@H]1CO	none
Cc1cc(C(=O)Nc2c(C)n(C)n(-c3ccccc3)c2=O)c(C)o1	none
Cn1ncc2c(N3CCOCC3)ncnc21	none
Cc1ccc2c(c1)N(C(=O)CCC(=O)NC1CCCCCC1)CCO2	none
C[C@@H]1CN(C)C(=O)c2cccc([N+](=O)[O-])c2O[C@H]1CN(C)C(=O)OC(C)(C)C	none
Cc1nc(Nc2nc3ccccc3o2)nc2c1CCC2	CD40 NFkB inh active
COc1ccc2c3c([nH]c2c1)[C@@H](CO)N(Cc1ccc(Cl)cc1)CC31CN(S(C)(=O)=O)C1	none
C=C1C(=O)OC2C1CCC(C)C1C=CC(=O)C12C (centres undefined)	none
O=C(c1cccnc1)N1C[C@H]2[C@@H](c3ccccc31)[C@H](CO)N2C(=O)C1CCCC1	none
CC1CCCC(NC(=O)CSc2n[nH]c(=O)n2Cc2ccccc2)C1C (centres undefined)	none
CCc1cc2c(COC(=O)c3cc(S(=O)(=O)N4CCOCC4)ccc3F)cc(=O)oc2cc1O	CD40 NFkB inh 50.9
NS(=O)(=O)c1ccc(N/N=C/c2ccccn2)c([N+](=O)[O-])c1	none
OC(CN1CCOCC1)Cn1c(-c2cccc(Cl)c2)nc2ccccc21 (centres undefined)	none
CC(C)NC(=O)Nc1ccc2c(c1)C(=O)N([C@H](C)CO)C[C@H](C)[C@H](CN(C)C(=O)Nc1cccc3ccccc13)O2	none
